Data as given in PubChem BioAssay (NCI).
The panel holds about 83,000 compounds, 20% with a hit somewhere; the sample as a whole holds those more often.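 Single-concentration screen, 48 h exposure, 96-well plates. Endpoint: percent growth. Below 10 = active.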 Unmarked numbers belong to inactive results. Active and inactive are the calls of the source.

Experiments:
Test in all cases: NCI-60 one-dose screen, 48 h (100 = growth as untreated, 0 = no growth, -100 = all killed)
Conditions in all cases: 10 µM unless noted
[1] = tested on: DU-145 prostate
[2] = tested on: K-562 leukemia
[3] = tested on: MALME-3M melanoma
[4] = tested on: MDA-MB-231 breast
[5] = tested on: RXF 393 renal
[6] = tested on: SF-268 CNS
[7] = tested on: SF-539 CNS
[8] = tested on: UACC-257 melanoma
[9] = tested on: M14 melanoma
[10] = tested on: HCT-15 colon
[11] = tested on: HT29 colon
[12] = tested on: SNB-75 CNS
[13] = tested on: SNB-19 CNS
[14] = tested on: U251 CNS
[15] = tested on: PC-3 prostate
[16] = tested on: SK-MEL-5 melanoma
[17] = tested on: UACC-62 melanoma
[18] = tested on: LOX IMVI melanoma
[19] = tested on: SK-MEL-28 melanoma

Compound	growth [1]	growth [2]	growth [3]	growth [4]	growth [5]	growth [6]	growth [7]	growth [8]	growth [9]	growth [10]	growth [11]	growth [12]	growth [13]	growth [14]	growth [15]	growth [16]	growth [17]	growth [18]	growth [19]
CCCNC(=S)N/N=C(\C)c1ccccn1	34.3%	17%	24.3%	41.1%	10.4%	38.7%	24.2%	12%	6.11% (active)	28.5%	37.2%	74.2%	38.4%	21.7%	26.7%	22.4%	11.1%	9.29% (active)	52.4%
CCCCNCCC(O)c1cc2ccc(C(F)(F)F)cc2c2cc(C(F)(F)F)ccc12 (centres undefined)	-93.4% (active)	-72.1% (active)	-59.5% (active)	-73.3% (active)	-90.8% (active)	-88% (active)	-81.8% (active)	-75.5% (active)	-84.6% (active)	-65.2% (active)	-84.8% (active)	-90.5% (active)	-76.6% (active)	-93.7% (active)	-85.2% (active)	-87.6% (active)	-84.3% (active)	-71.2% (active)	-87.7% (active)
Fc1[nH]nc2ccc([C@@H]3Nc4ccc5[nH]ncc5c4[C@H]4C5CCC(C5)[C@@H]34)cc12 (some centres undefined)	15.1%	15.1%	48.5%	46.2%	-6.05% (active)	57.5%	-15.9% (active)	82.2%	21.2%	34.5%	8.7% (active)	-14.8% (active)	36.6%	25.8%	27.8%	25.7%	27.5%	48.3%	54.8%
O=C(CS)OCC(COC(=O)CS)(COC(=O)CS)COC(=O)CS	95.3%	34.3%	89.6%	104%	98.8%	82.7%	98.4%	59.3%	18.1%	85%	98.9%	74.5%	119%	103%	83.4%	102%	67.9%	70.5%	90.1%
CC(COC(=O)c1ccccc1)N1CC2CCC(C1)O2 (centres undefined)	107%	97.3%	104%	107%	106%	106%	100%	92.7%	99.3%	99.7%	107%	93.7%	102%	98.7%	91.6%	101%	100%	98%	104%
C/C(=N\NC(=S)Nc1ccccc1)c1ccccn1	57.5%	23.6%	31.3%	30.8%	12.2%	43.3%	19.6%	17.6%	24.1%	28.1%	34.4%	79.9%	43.5%	32.1%	31.6%	16.5%	16.4%	37.3%	59.8%
CC(C)OC(=O)c1ccc([N+](=O)[O-])cc1	116%	117%	131%	102%	116%	119%	112%	101%	108%	107%	102%	111%	109%	106%	102%	106%	100%	98%	110%
COc1ccc(NC(=O)C2c3ccccc3C(=O)N(CC(C)C)C2c2cccs2)cc1 (centres undefined)	98.9%	88.8%	113%	92.1%	79.2%	95.1%	98.9%	97.2%	106%	98.9%	101%	92.6%	111%	96%	95.1%	89.1%	89.5%	86.3%	105%
CC(C)N=C1CCCC1C(=S)SSC(=S)C1CCCC1=NC(C)C (centres undefined)	64.9%	34.9%	53.8%	76.9%	78.3%	68.6%	83.4%	69.7%	64.4%	54.6%	79.1%	74.3%	83.5%	50.3%	47.4%	81.6%	75%	50.9%	81%
COC(=O)C(CCC(=O)CCl)N1C(=O)c2ccccc2C1=O (centres undefined)	87.6%	28.6%	42.2%	84.6%	25.8%	56.5%	64.9%	69.7%	39.9%	48.1%	34.3%	91.5%	99.9%	47.1%	60.3%	71.3%	64.8%	-44.1% (active)	87%
CCC(=O)NC(O)C(Cl)(Cl)C(C)Cl (centres undefined)	116%	112%	87%	99.8%	111%	109%	99.3%	93.4%	98.7%	95.6%	–	91.7%	98.4%	98.6%	98.2%	97.7%	97.5%	96.4%	104%
CCCCCCCCNC(C)C(O)c1ccc(SC(C)C)cc1 (centres undefined)	-25.5% (active)	-59.8% (active)	-78% (active)	89.7%	37.5%	34.9%	26.8%	56%	-17.4% (active)	14.8%	–	74.8%	75.9%	–	7.49% (active)	68.4%	92.7%	-95.5% (active)	74.3%
COc1cc(NC(C)CCCN)c2ncccc2c1Sc1ccc(Cl)cc1 (centres undefined)	76.3%	-33.2% (active)	82.4%	36%	57.9%	70.5%	75.9%	65.1%	27.5%	39.3%	-46.4% (active)	48.7%	78.3%	–	47.1%	67.3%	81.2%	-62.4% (active)	93.3%
CCN(CC)CCCNc1cccc2c(C)cc(OC)nc12	114%	92.3%	107%	81%	93.9%	104%	88.8%	98.9%	93.2%	94.9%	87.6%	76.8%	94.9%	–	75.1%	91.3%	85.3%	105%	103%
COc1cccc(/C=N/N=C(N)N)c1	102%	94.5%	111%	91.4%	106%	101%	84.5%	97.1%	93.8%	100%	100%	89.9%	101%	103%	97.2%	98.1%	–	106%	106%
C#CC[C@@H]1C[C@]2(C)[C@H]3CC=C4[C@H]5[C@@H](C)[C@H](C)CC[C@]5(C(=O)NCCCN5CCN(CCCN)CC5)CC[C@@]4(C)[C@]3(C)CC[C@H]2C(C)(C)[C@H]1OC(C)=O	0.421% (active)	-23.3% (active)	-81% (active)	-70.4% (active)	-82.1% (active)	85%	-94% (active)	-32.1% (active)	-69.2% (active)	-83.7% (active)	–	-61.5% (active)	-46.1% (active)	-75.8% (active)	15%	-7.08% (active)	-68.1% (active)	-83.2% (active)	-84.6% (active)
Cc1ccc(N=CNN=C(N)N)cc1	113%	87.8%	114%	118%	110%	105%	94.8%	97.4%	103%	100%	–	96.8%	105%	–	107%	105%	89.8%	113%	106%
